# Measurements published in PubChem BioAssay (Tox21).
# Inconclusive results are not listed. Values without a mark were called inactive. Active and inactive are the calls of the source. Calls follow the shape of the full dose curve.
# Test: qHTS assay to identify small molecule agonists of the NFkB signaling pathway - cell viability counter screen (AID 1159515); also: nearly all actives have a fitted effect of over 55% in size
# Settings: NFkB-bla ME-180 viability, CellTiter-Glo luminescence, 5 h; series mostly up to 61 µM
# From the text: National Center for Advancing Translational Sciences [NCATS]
# NIH Chemical Genomics Center [NCGC]
# U.S. Environmental Protection Agency [EPA]
# National Institutes of Environmental Health Sciences [NIEHS]
# National Toxicology Program [NTP]
# U.S. Food and Drug Administration [FDA]
# Transcription factors and their stimulated target gene expression play pivotal roles across many cellular processes including responses to environmental stimuli. Proper regulation of associated pathways is critical to maintain cell health and function. Constitutive activation of transcription factor pathways has been implicated in tumors as it may block cellular functions such as apoptosis and lead to invasion and metastasis. One important transcription factor that stimulates gene expression in response to cytokines, UV radiation, and other stimuli is nuclear factor-kappa B (NFkB). To measure activation of the NFkB pathway, the CellSensor NFkB-bla ME-180 cell line (Life Technologies, Carlsbad, CA) that stably expresses beta-lactamase reporter gene under the regulation of a NF-kB response element was used. This assay allows measurement of the NFkB pathway activity induced by compounds in a ME-180 cell line. This system quantitates NF-kB activity using a FRET-based assay system where beta-lactamase expression disrupts FRET, allowing for fluorescent measurement of activity. This cell line has been used to screen the Tox21 10K compound library and to identify compounds that induce the NFkB pathway activity. The cytotoxicity of the Tox21 compound library against the NFkB-bla ME-180 cell line was tested in parallel by measuring cell viability using the CellTiter-Glo assay in the same wells.
# Tox21 Assay Protocol Summary:
# NFkB-bla ME-180 cells were dispensed at 2,000 cells/6 uL of assay medium per well into black wall/clear-bottom 1536-well plates using a Multidrop Combi (ThermoFisher Scientific, Waltham, MA) dispenser. After the assay plates were incubated at 37 C and 5% CO2 for an overnight, 23 nL of compounds dissolved in DMSO, positive controls or DMSO only was transferred to the assay plate by a Pintool station (Kalypsys, San Diego, CA). The assay plates were incubated at 37 C and 5% CO2 for 5 hr. One uL of LiveBLAzer B/G FRET substrate (Life Technologies) was added using a Flying Reagent Dispenser (Aurora Discovery, San Diego, CA) and the plates were incubated at room temperature for 1.5 hr. Fluorescence intensity (405 nm excitation, 460 nm and 530 nm emissions) was measured using an Envision plate reader (PerkinElmer, Shelton, CT). For cytotoxicity, 3 ul/well of CellTiter-Glo reagent was added into the assay plates using an FRD. After 30 min incubation at room temperature, the luminescence intensity was measured using a ViewLux plate reader (PerkinElmer).
# % is scaled to controls: 0 for no effect and ±100 for the full control effect.
SMILES,outcome,"activity, negative = cytotoxic"
CCc1nn(CCCN2CCN(c3cccc(Cl)c3)CC2)c(=O)n1CCOc1ccccc1,inactive,–
COC(=O)CC(=O)C(C)(C)C,inactive,–
CC1CC(O)CC(C)(C)C1 (stereo not given),inactive,–
CCN(Cc1cccc(S(=O)(=O)O)c1)c1ccc(C(=C2C=CC(=[N+](CC)Cc3cccc(S(=O)(=O)[O-])c3)C=C2)c2ccccc2)cc1,inactive,–
O=C1OCCN1/N=C/c1ccc([N+](=O)[O-])o1,inactive,–
CCC(Cc1ccccc1)(C(=O)c1ccc(N2CCOCC2)cc1)N(C)C (stereo not given),inactive,–
CC(=O)N(c1onc(C)c1C)S(=O)(=O)c1ccc(N)cc1,inactive,–
c1ccc(COCc2ccccc2)cc1,inactive,–
CCCCCCCC/C=C\CCCCCCCC(=O)OC,inactive,–
Brc1cc(-c2ccc(Br)c(Br)c2Br)cc(Br)c1Br,inactive,–
O=C(CS)OCCOC(=O)CS,inactive,–
CC1(C)C2=CCCC(C)(C)[C@]23CC[C@H]1C3,inactive,–
CC1=CC(O)CC(C)(C)C1 (stereo not given),inactive,–
CNC(=O)N(c1ccccc1)c1ccccc1,inactive,–
CNC(=S)NC,inactive,–
CCCCCCOC(=O)CCCCCCCC(=O)OCCCCCC,inactive,–
Nc1nc(Cl)nc2c1ncn2[C@@H]1O[C@H](CO)[C@@H](O)[C@@H]1F,inactive,–
CC(CCO)CCc1ccccc1 (stereo not given),inactive,–
CCCCOC(=O)CCS,inactive,–
Nc1ccc(Cl)cc1[N+](=O)[O-],inactive,–

SMILES,outcome,"activity, negative = cytotoxic"
OC/C(Br)=C(\Br)CO,inactive,–
O=C(CCC1CCN(Cc2ccccc2)CC1)c1ccc2c(c1)NCCCC2,inactive,–
CC1C2CC(CC2C2CCCC(O)C2)C1(C)C (stereo not given),inactive,–
C[N+](C)(C)CCOC(N)=O,inactive,–
CCCCCCCCSCCO,inactive,–
CC(=O)Nc1ccc(N)cc1,inactive,–
C1COCO1,inactive,–
[O]=[Bi],–,3.69% [at 6.95 µM]
CC1(C)C(=O)N(Br)C(=O)N1Cl,inactive,–
Cc1ccccc1N1C(=O)c2cc(S(N)(=O)=O)c(Cl)cc2NC1C (stereo not given),inactive,–
C=CC(=O)NCOCC(C)C,inactive,–
CC(C)(C)CC(C)(C)c1ccc(OCCO)cc1,inactive,–
CC(CCc1ccc2c(c1)OCO2)NN (stereo not given),inactive,–
Fc1c(F)c(F)c(Br)c(F)c1F,inactive,–
CCCCCCCCCCCCCCCCBr,inactive,–
O=C(N/N=C/c1ccc([N+](=O)[O-])o1)c1ccc(O)cc1,inactive,–
O=c1[nH]c2ccc(S(=O)CCN3CCC(Cc4ccc(F)cc4)CC3)cc2o1 (stereo not given),inactive,–
CCCCCCCC/C=C\CCCCCCCC(=O)OC(CO)CO,inactive,–
O=C(O)c1snc(Cl)c1Cl,inactive,–
OC(CCCN1CCCCC1)(c1ccccc1)c1ccccc1,inactive,–
